Tau fibril ThT: inhibitors of human tau fibril formation, thioflavin T binding | Potency, µM (doses to about 57.4 µM), usual class: inhibitors | P10636 | recombinant tau K18 P301L, heparin-induced fibrillization, ThT fluorescence | 270,000 compounds, 2.1% hits; active means well fitted curve in the direction sought with a large enough effect; inconclusive means small, poorly fitted or top-dose-only effect, or another doubt; inactive means no such curve, though single readings can be large; an effect the other way counts as inactive or inconclusive; further: nearly all actives have a fitted effect of over 55% in size
Target sequence (P10636 561-689 P618L limits assumed): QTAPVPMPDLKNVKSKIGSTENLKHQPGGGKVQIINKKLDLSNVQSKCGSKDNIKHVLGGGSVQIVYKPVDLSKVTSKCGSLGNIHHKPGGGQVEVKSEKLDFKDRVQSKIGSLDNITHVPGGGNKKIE
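Using a mix of unlabeled (15 uM) and Alexa 594-labeled (0.24 uM) tau K18 P301L, heparin-triggered fibrillization over 6 hr at 37 C was scored by ThT fluorescence.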
JMJD2E inh: JMJD2E (human) inhibition; Potency, µM (highest dose often 57.1 µM), hits mostly inhibitors; B2RXH2; 230,000 compounds, 1.6% hits; AID 2147; JMJD2E catalytic domain, FDH-coupled NADH fluorescence (FDH is formaldehyde dehydrogenase); further: nearly all actives have a fitted effect of over 50% in size
ALDH1A1 block: blocks purified human ALDH1A1 activity. P00352. Purified ALDH1A1, NADH fluorescence, propionaldehyde substrate. Potency, µM (highest dose often 75.3 µM), usual class: inhibitors. 220,000 compounds, 7.3% hits
Target sequence (P00352 whole entry, looked up): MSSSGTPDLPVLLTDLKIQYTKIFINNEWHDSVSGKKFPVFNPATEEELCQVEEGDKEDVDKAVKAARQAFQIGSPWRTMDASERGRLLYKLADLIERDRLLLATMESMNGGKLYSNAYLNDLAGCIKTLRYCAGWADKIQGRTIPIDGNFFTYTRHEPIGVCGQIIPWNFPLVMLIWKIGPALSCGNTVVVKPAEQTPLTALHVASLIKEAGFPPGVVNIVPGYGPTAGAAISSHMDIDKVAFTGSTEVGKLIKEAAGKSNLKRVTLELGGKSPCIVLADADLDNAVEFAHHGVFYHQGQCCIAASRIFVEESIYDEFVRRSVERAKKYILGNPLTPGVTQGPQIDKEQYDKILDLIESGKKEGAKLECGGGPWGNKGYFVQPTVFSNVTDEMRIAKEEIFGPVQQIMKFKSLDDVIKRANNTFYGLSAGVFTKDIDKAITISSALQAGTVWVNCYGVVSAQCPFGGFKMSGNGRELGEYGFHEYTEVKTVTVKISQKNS
HPGD block: blocks human HPGD enzyme activity; P15428; purified HPGD, NADH fluorescence kinetic, PGE2 substrate; Potency, µM, most hits filed as inhibitors; 150,000 compounds, 4.3% hits
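NADH formation kinetics: reaction with 30 uM PGE2 and 1 mM NAD+ (final), 20 nM enzyme, Tris-HCl pH 8 with Tween 20, after 15 min compound preincubation at room temperature. Fluorescence change, last versus first of five reads.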
Tau fluor cs: counter-screen for tau fibril formation inhibitors; AID 1463; 280,000 compounds, 0.93% hits; Potency, µM (titrated, usually from 57.7 µM); tau K18 P301L (four-repeat tau fragment) Alexa594 fluorescence, heparin fibrillization; active means well fitted curve in the direction sought with a large enough effect; inconclusive means small, poorly fitted or top-dose-only effect, or another doubt; inactive means no such curve, though single readings can be large; an effect the other way counts as inactive or inconclusive; further: nearly all actives have a fitted effect of over 55% in size
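Human K18 P301L tau (15 uM unlabeled plus 0.24 uM Alexa 594-labeled, final) in 100 mM sodium acetate pH 7 was mixed with compound and 20 uM heparin and incubated 6 hr at 37 C.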
Tau FP inhib: blocks human tau fibril formation measured by polarization; P10636; AID 1468; Potency, µM (series often up to 57.7 µM), most hits filed as inhibitors; K18 P301L tau heparin fibrillization, Alexa594 FP, 6 h; 280,000 compounds, 0.39% hits; active means well fitted curve in the direction sought with a large enough effect; inconclusive means small, poorly fitted or top-dose-only effect, or another doubt; inactive means no such curve, though single readings can be large; an effect the other way counts as inactive or inconclusive; further: nearly all actives have a fitted effect of over 55% in size
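Read-out: fluorescence polarization of Alexa 594-labeled tau (0.24 uM), 555 nm excitation, 632 nm emission. Mixtures held 15 uM unlabeled K18 P301L, compound and 20 uM heparin, pH 7 acetate buffer, incubated 6 hr at 37 C.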
Numbers stand for hits; n = inactive; u = inconclusive; x = no result given; ! = not confirmed by another sample; [ ] = dose if it differs, or a comment. Most compounds without a hit are left out; they make up all but 9.9% or so of the library. Unless noted, the call rests on the fitted dose curve; in most records, active means well fitted inhibition curve with a large enough effect (not every such curve was filed as active); inconclusive means small, poorly fitted or top-dose-only effect, or another doubt; inactive means no such curve, though single readings can be large or run the other way.

SMILES	Tau fibril ThT	JMJD2E inh	ALDH1A1 block	HPGD block	Tau fluor cs	Tau FP inhib
Cn1c(/N=C/c2cccs2)nc2ccccc21	n	n	n	n	n	n
CCCOCc1ccc(O)c2ncccc12	n	14.1µM	x	x	n	n
O=C(CSc1nc2scc(-c3ccco3)c2c(=O)n1-c1ccccc1)NCC1CCCO1 (stereo unspecified)	u	n	13µM	n	n	n
CNc1ccccc1C(=O)OC	n	22.4µM	x	x	n	n
O=[N+]([O-])c1ccc(Sc2nnnn2-c2ccccc2)c(Cl)c1	u	n	3.5µM	n	u	n
O=C(CCc1ccc(O)c(O)c1)NNC(=S)Nc1ccc(Br)cc1Cl	u	n	25.1µM	x	n	n
NS(=O)(=O)c1ccc(NC(=S)NCC2CCCO2)cc1 (stereo unspecified)	n	n	28.2µM	u	n	n
Cc1ccc(NC(=O)c2c(C)oc3ccc(O)c(CN4CCN(Cc5ccccc5)CC4)c23)cc1	n	x	x	x	n	u
CN1CC(O)C2=CC(=O)C(=O)C=C21 (stereo unspecified)	3.16µM	x	n	x	5.62µM[quencher]	12.6µM
CC(=O)N1CCCc2cc(S(=O)(=O)N(C)Cc3ccccc3)ccc21	n	n	u	32µM	n	n
CC(C)(C)c1ccc(S(=O)(=O)N2CCCCC2C(=O)NCc2ccccn2)cc1 (stereo unspecified)	n	n	3.98µM	n	n	n
C/C(=C\C(=O)C(F)(F)F)Nc1ccc(C(F)(F)F)cc1	n	n	22µM	n	n	n
COc1cccc(-n2c(COc3ccccc3C)nnc2SCC(=O)O)c1	n	n	n	n	n	n
CNC(=S)NNC(=O)c1c(C)nc2cc(C)ccn12	n	n	x	x	n	n
Cn1nc(C(=O)NCc2ccc(F)cc2)c2ccccc2c1=O	n	n	n	n	n	n
O=C1S/C(=C\c2ccc(O)c([N+](=O)[O-])c2)C(=O)N1Cc1cccc([N+](=O)[O-])c1	11.2µM	n	u	x	u	n
O=C(CSc1cccc2cccc(Cl)c12)OCC(=O)N1CCN(C(=O)c2ccco2)CC1	u	n	11µM	u	n	n
c1ccc2c(c1)oc1c(NCCN3CCOCC3)ncnc12	n	n	n	n	n	n
CC1CCCCC1NC(=O)CSCC(=O)O (stereo unspecified)	n	n	n	n	n	n
COc1ccccc1NC(=O)c1sc2nc3c(cc2c1N)CCCCCC3	u	x	x	x	u	n
O=C(N/N=C/c1sc2ccccc2c1O)c1ccccc1	u	22.4µM	u	n	u	n
COc1cccc(CNC(=O)C2CCC(CNS(=O)(=O)c3ccc(Br)s3)CC2)c1 (stereo unspecified)	n	x	x	x	n	n
COc1ccc(NC(=O)c2cccc(-n3cnnn3)c2)cc1	n	n	n	x	n	n
O=c1[nH]c(CSc2nnc(COc3ccccc3)n2-c2ccccc2)nc2ccccc12	n	n	17.8µM	n	n	n
Cc1cc(C)c2nc(Cl)c(Cl)nc2c1	n	n	n	x	n	n
SMILES	Tau fibril ThT	JMJD2E inh	ALDH1A1 block	HPGD block	Tau fluor cs	Tau FP inhib
Cc1noc(C)c1CSc1nc2ccccc2c(=O)n1-c1ccc(F)cc1F	n	n	8.91µM	n	n	n
COc1ccc(-c2ccc(Nc3ccc(C(=O)N4CCOCC4)cc3)nn2)cc1OC	u	n	n	17.8µM	n	n
O=c1cc(-c2ccccc2)oc2cc(O)c(O)c(O)c12	25.1µM	12.6µM	15µM!	28.2µM	u	28.2µM
C=C(CC(=O)OC)C[C@]1(CC(=O)OC)CC2(CC=C(C)C)C(=O)C(C(=O)c3ccccc3)=C(OC(=O)c3ccc(Br)cc3)C(CC=C(C)C)(C1)C2=O (stereo partly specified)	n[11.5 µM]	x	n[13.5 µM]	x	n[11.6 µM]	n[11.6 µM]
COC1(OC)N=C(N)C2(C#N)C(c3cccc(Oc4ccccc4)c3)C12C#N (stereo unspecified)	u	u	22µM	n	n	n
CCOc1ccc(NC(=O)CNS(=O)(=O)c2ccc(Br)s2)cc1	n	x	x	x	n	n
CCOC(=S)N/C(=N\S(=O)(=O)c1ccc(C)cc1)c1ccccc1	n	n	14.1µM	25.1µM	n	n
Cn1nnc(NC(=S)NC(=O)c2ccco2)n1	n	n	3.5µM	u	n	n
Cc1ccc(-c2csc3ncnc(N4CCN(C(=O)c5ccccc5)CC4)c23)cc1	u	n	12.6µM	n	n	n
O=C1c2oc3ccccc3c(=O)c2C(c2ccc(O)cc2)N1c1nccs1 (stereo unspecified)	n	n	n	x	n	u
COCCn1c(=NC(=O)C(C)(C)C)sc2cc([N+](=O)[O-])ccc21	n	n	n	n	n	n
Cc1ccc2nc(-c3cccc(NC(=O)c4cccc5c(Cl)cccc45)c3)oc2c1	n	x	x	x	n	u
Cc1ccc(SCc2ccc(C(=O)N3CCCCC3)cc2)cc1	u	n	3.98µM	x	n	n
COc1ccc(CNc2nc(S(=O)(=O)c3ccccc3)c(Cl)s2)cc1OC	n	n	n	n	u	n
CCOc1ccc(NC(=O)NCCc2c(C)nn(C)c2C)cc1	n	x	x	x	n	n
Cc1nn(Cc2ccccc2)c2c1C(c1ccncc1)C(C#N)=C(N)O2 (stereo unspecified)	u	n	u	n	n	u
COc1cc([N+](=O)[O-])cc(/C=N/NC(=O)Cn2cncn2)c1O	n	14µM	x	x	n	n
Cn1cc([N+](=O)[O-])c(C(=O)Nc2cc(Oc3cccnc3)cc([N+](=O)[O-])c2)n1	n	n	13µM	n	n	n
Cc1ccc(NC(=O)Cn2c(=O)n(Cc3ccc(C(=O)NCc4ccc5c(c4)OCO5)cc3)c(=O)c3ccccc32)cc1	n	x	x	x	n	32µM
O=C1c2ccccc2C(O)(Cc2ccccc2)N1CCCN1CCOCC1 (stereo unspecified)	n	n	n	n	n	n
O=C(CCC(=O)OCC(=O)c1ccc(Cl)cc1Cl)Nc1cccc2cccnc12	n	n	28.2µM	n	n	n
O=C(NCCc1ccc(Cl)cc1)C1CCN(c2ncccn2)CC1	n	n	n	x	n	n
O=C(NC(=S)Nc1ccc(O)cc1)c1ccccc1Cl	n	n	18µM	x	n	n
Cc1onc(-c2c(Cl)cccc2Cl)c1C(=O)NCCc1ccc(S(N)(=O)=O)cc1	n	n	n	32µM	n	n
CC(c1ccccc1)C1C(C#N)=C(N)OC2=C1C(=O)CC(C)(C)C2 (stereo unspecified)	n	n	u	n	n	n
SMILES	Tau fibril ThT	JMJD2E inh	ALDH1A1 block	HPGD block	Tau fluor cs	Tau FP inhib
Cc1ccc(NC(=O)CN(C)S(=O)(=O)c2ccc3c(c2)n(C)c(=O)c(=O)n3C)cc1F	n	x	x	x	n	n
COc1cccc(C(=O)n2nc(-c3cccnc3)nc2NCc2ccc(F)cc2)c1	u	x	x	x	u	n
O=S(=O)(c1ccc2c(c1)CCN2)N1CCCCCC1	n	x	x	x	n	n
Cc1nc(CSc2n[nH]c(=O)n2-c2ccccc2)cs1	n	n	n	x	n	n
O=C(Nc1ccc(Cl)c(Cl)c1)Nc1nccs1	u	n	x	x	u	14µM
Nc1ccc(O)c2c(=O)cc(-c3ccccc3Cl)oc12	u	n	n	n	u	u
